Compound activity: PubChem, several laboratories
IEC-6 tox – counter-screen for KLF5 inhibitors: cytotoxicity in IEC-6 cells; inhibition, % at 5 µM; IEC-6 cytotoxicity, luminescence viability; 290,000 tested, 0.78% active; in the data active = inhibition above about 22%;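 also: 0% = plate median of test compound wells and 100% = cytotoxic reference compound wells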
Ba/F3 V617F tox – reduce viability of Ba/F3 cells dependent on JAK2V617F. inhibition, % at 5.6 µM. Ba/F3 EpoR-JAK2V617F viability, ATP luminescence. 220,000 tested, 1.1% active;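 active = inhibition above the campaign mean plus 3 SD over all tested compounds, cut at about 24% in these data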;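 also: cytokine-independent growth of Ba/F3 cells driven by EpoR plus mutant JAK2; 0% = DMSO-treated cells and 100% = JAK inhibitor I control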
APP 5UTR inh – APP translation inhibition. SH-SY5Y APP 5'UTR-luciferase reporter, luminescence. inhibition, % at 2 µM. 190,000 tested, 0.82% active. AID 1285;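 active = inhibition above a set limit, derived from the sample mean plus 3 SD, cut at about 45% in these data; inconclusive = one replicate passes the limit while the other fails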
aSyn 5UTR inh – MLPCN primary screen, SNCA 5' untranslated region; alpha-synuclein 5'UTR reporter, inhibitor activity; inhibition, % (tested at 7.5 µM); 300,000 tested, 0.82% active; AID 1813; in the data active = inhibition above about 60%; inconclusive = no clear call, values can overlap the other calls;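 also: H4 neuroglioblastoma cells stably carrying SNCA 5'UTR luciferase fusion; 0% = DMSO wells and 100% = positive control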
KLF5 inhibitor – inhibitors of KLF5 expression | DLD-1 KLF5 promoter-luciferase reporter, luminescence | inhibition, % at 5 µM | 290,000 tested, 0.23% active;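 active = inhibition above a per-plate limit of that plate's mean compound inhibition plus 3 SD, cut at about 60% in these data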;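 also: 0% = DMSO wells and 100% = LY294002 at 200 µM; higher means less KLF5 promoter-driven luciferase light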
BaF3 tox – parental Ba/F3 viability inhibition as JAK2V617F counter-screen; CellTiter-Glo ATP luminescence; inhibition, % at 5.6 µM; 220,000 tested, 1.1% active;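 active = inhibition above a per-campaign cutoff, the mean inhibition of all tested compounds plus 3 SD, cut at about 27% in these data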;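 also: 0% = DMSO wells and 100% = JAK Inhibitor I control wells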
Active calls of the source: *; ? = inconclusive; / = not tested or not shown. Rows were chosen to be rich in hits. Some 2.1% of all compounds tested hit in one or more screens of this group.

SMILES	IEC-6 tox	Ba/F3 V617F tox	APP 5UTR inh	aSyn 5UTR inh	KLF5 inhibitor	BaF3 tox
CSc1ncc(Cl)c(C(=O)Nc2cccc3ccccc23)n1	4	-1	-8	-21	-4	2
O=C1NCCN/C1=C\C(=O)c1ccc(Br)cc1	-1	-1	/	-120	-98	-3
CCOc1ccc(OCc2cccc(C(=O)O)c2)cc1	/	/	/	84*	/	/
CCn1c(CNC(=O)c2ccccc2Br)nnc1SCC(=O)NC1=NCCS1	-2	/	/	0	-14	/
COC(=O)c1cc(NC(=O)c2c(Cl)nc3sccn23)cc(C(=O)OC)c1	-2	1	5	80*	3	4
COc1cccc(/C=C2\NC(=O)NC2=O)c1O	0	/	/	-56	-31	/
O=C(NC1CCCCCCC1)c1cc(COc2ccc3ncccc3c2)on1	2	7	4	26	-9	39*
Cc1cc(Br)cc(Cl)c1OC(=O)c1ccncc1	4	/	/	-32	-32	/
O=C(N/N=C/c1cccs1)c1n[nH]c2c1CCC2	7	0	-6	68*	-71	0
COc1cc(/C=N/NC(=O)c2nc(-c3ccccc3)n(-c3ccccc3)n2)ccc1O	2	-1	12	39	-17	3
Cc1c(C)c2ccc(OCC(=O)Nc3nccs3)cc2oc1=O	1	/	/	66*	-12	/
O=[N+]([O-])c1ccc(O)c(/C=N/Nc2ncnc3c2cnn3-c2ccccc2)c1	3	/	/	66*	15	/
O=Cc1ccc(OC(=O)/C=C/c2ccccc2)cc1	0	/	/	-22	4	/
COc1ccc(-n2cc(-c3ccccc3)[n+]3c2CCCCC3)cc1	16	72*	5	-13	-10	59*
NS(=O)(=O)c1ccc(CNC(=O)Cc2c(F)cccc2Cl)cc1	-5	2	7	-28	-30	60*
COc1ccc2[nH]c(=O)c(CN(Cc3cccs3)S(=O)(=O)c3cccc4nsnc34)cc2c1	5	-1	30	76*	-15	7
CCCc1c(CC)c(=N)c2ccccc2n1C	6	71*	-2	6	-9	65*
Cc1cccc(NC(=S)N=Nc2c(O)n(C)c3ccc(S(=O)(=O)N4CCOCC4)cc23)c1	-3	-7	66*	83*	-6	0
O=C(Nc1ccc2ccccc2c1)N1CCCN(CCOc2ccccc2)CC1	6	6	/	4	-14	-3
OCCC1CN(CCCn2cccn2)CCN1C1CCCCC1 (configuration not stated)	0	-1	19	-25	-21	8
CS(=O)(=O)N(CCCC(=O)N1CCCCCC1)c1cccc(Cl)c1	-2	/	/	2	-23	/
Cn1cc(/C=N/n2cnc3scc(-c4ccc(Cl)cc4)c3c2=O)c2ccccc21	22*	0	90*	87*	13	3
COc1cc(-c2cc(C(=O)N3CCN(c4ccccn4)CC3)c3ccccc3n2)cc(OC)c1OC	33*	3	2	-7	2	4
O=C1NNC(c2ccccc2)=N/C1=C\c1ccco1	-5	-1	/	24	-12	0
CN1/C(=C\C(=O)C(F)F)C(C)(C)c2ccccc21	-2	-4	5	7	-24	4
SMILES	IEC-6 tox	Ba/F3 V617F tox	APP 5UTR inh	aSyn 5UTR inh	KLF5 inhibitor	BaF3 tox
O=C1C=CC(=O)C(C2=C3C(=O)N(CCc4ccccc4)CC(=O)N3CCC2)=C1	-1	-5	65*	24	4	-1
CCCSc1cc(NCCOC(=O)CCC)c([N+](=O)[O-])c2nonc12	-1	-3	11	27	0	4
O=C(N/N=C/c1ccc(Br)s1)c1ccc([N+](=O)[O-])cc1	1	-3	36	84*	-32	0
N#C/C(=C/c1ccco1)C(N)=S	-19	-2	/	-7	-7	6
COc1ccc(Cn2c(O)c(C=Nc3ccccc3C(=O)O)c3ccccc3c2=O)cc1	2	4	/	2	-45	-2
COc1ccc(COc2cc(-c3cccc(OC)c3)nc3ccc(NC(=O)c4ccc(OC)cc4)cc23)cc1	19	78*	56*	18	1	53*
Cc1ccc(C)c(C(=O)COC(=O)c2cc([N+](=O)[O-])ccc2N2CCOCC2)c1	/	/	/	10	/	/
Cc1ccc(C(=O)NNC(=O)CCCN2C(=O)/C(=C/c3ccccc3Cl)SC2=S)cc1	-5	3	25	69*	-10	9
O=C(N/N=C\c1ccc(Cl)s1)C1COc2ccccc2O1 (configuration not stated)	3	1	/	-67	-7	-3
CN1/C(=C/C(=S)NC(=O)C2CCC2)C(C)(C)c2ccccc21	5	6	-2	-3	-29	30*
O=[N+]([O-])c1cccc(-c2nnc(C3CC3)o2)c1	-4	-6	/	-5	-23	35*
CC1=C(C)/C(=N\OS(=O)(=O)c2ccccc2)C=CC1=O	-5	91*	74*	-80	-36	91*
O=C(/C=C/c1ccc([N+](=O)[O-])cc1)NC1CC2CCC1C2 (configuration not stated)	-6	1	-9	-11	-16	4
Cc1c(NC(=O)CSc2nnc3c4ccccc4n(CCc4ccccc4)c3n2)c(=O)n(-c2ccccc2)n1C	60*	-1	-15	-25	24	6
CCCCN(CC)CCNC(=O)c1cc2c(-c3ccc(Cl)cc3)nn(C)c2s1	4	/	/	79*	-26	/
O=C(c1sc(N2CCOCC2)nc1-c1ccccc1)N1CCCCC1	8	8	23	24	-7	11
CC(C)c1ccccc1NC(=O)COC(=O)c1cccnc1	-2	/	/	-21	2	/
Cc1ccc(S(=O)(=O)N2CCCCC2)cc1C(=O)NCCCN1CCOCC1	1	/	/	-11	-6	/
COc1cc(OC)c(C2=NOC(C(=O)NCc3cccnc3)C2)cc1Cl (configuration not stated)	3	/	/	-56	-3	/
O=C(c1cc([N+](=O)[O-])ccc1N1CCOCC1)N1CCCC1	-1	5	17	1	-8	4
COc1cccc(N2CCN(C(=O)c3[nH]c(C)c(C(C)=O)c3C)CC2)c1	16	21	29	-2	41	35*
Cc1cc(C(=O)CSc2nc(N)cc(=O)[nH]2)c(C)n1-c1ccc(OC(F)F)cc1	-2	40*	5	10	-13	52*
O=C(Nc1nc2ccc(F)cc2s1)C1CCN(S(=O)(=O)c2cc([N+](=O)[O-])ccc2Cl)CC1	-7	11	-8	-197	-58	5
Cc1ccc(/C=C/c2nc3ccccc3c(=O)[nH]2)cc1	14	5	/	68*	-80	2
Cc1cccc(CSC(=N)N)c1	-1	-4	-2	-40	-13	-1
